High-throughput results (PubChem BioAssay)
GDH-TPI counter-1 – GDH-TPI coupled enzyme inhibition counter-screen; GDH-TPI coupled enzyme counterscreen, NADH absorbance; inhibition, % at 4.8 µM; hit rate 1.2% among 360,000; in the data active = inhibition above about 30%;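 also: 0% = DMSO wells and 100% = wells lacking the enzyme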
RecA intein inh – blocks M. tuberculosis RecA intein splicing. P9WHJ3. cell-free RecA intein splicing, fluorescence. inhibition, % (test concentration not listed). hit rate 0.75% among 290,000. AID 2221; in the data active = inhibition above about 30%;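 also: 0% = vehicle wells and 100% = reference inhibitor control wells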
3CLpro inhibitor – SARS-CoV 3CLpro protease inhibition; P0C6X7; hit rate 0.14% among 290,000; recombinant SARS-CoV 3CLpro, quenched FRET peptide cleavage; inhibition, % at 6 µM; in the data active = inhibition above about 12%
FBA Mtb inh – inhibits M. tuberculosis FBA enzyme | purified M. tuberculosis FBA, fluorescence read-out | inhibition, % at 1 µM | hit rate 2.3% among 360,000 | AID 588726;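 also: 0% = vehicle and 100% = reference inhibitor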
CCHF vOTU inh – blocks the CCHF virus ovarian tumor domain protease. inhibition, % at 11.5 µM. hit rate 0.55% among 370,000. CCHFV vOTU protease, Pep-AMC fluorescence; in the data active = inhibition above about 30%; also: 0% = vehicle wells with enzyme and 100% = no enzyme wells
DUSP3 inh – inhibitors of human VHR1 phosphatase (DUSP3); P51452; recombinant VHR phosphatase, pNPP absorbance; inhibition, % at 13.3 µM; hit rate 0.52% among 290,000; in the data active = inhibition above about 50%
Target sequence (P51452 whole entry, looked up): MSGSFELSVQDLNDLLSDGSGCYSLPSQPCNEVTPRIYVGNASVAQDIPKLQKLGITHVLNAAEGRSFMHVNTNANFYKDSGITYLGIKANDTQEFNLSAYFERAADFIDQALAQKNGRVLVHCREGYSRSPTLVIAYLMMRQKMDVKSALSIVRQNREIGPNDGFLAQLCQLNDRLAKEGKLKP
Mtb FBA inh conf – confirmation of M. tuberculosis fructose-bisphosphate aldolase inhibitors. purified M. tuberculosis FBA, fluorescence read-out. hit rate 78% among 5,600. shares compounds with FBA Mtb inh. inhibition, % at 1 µM;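 also: 0% = vehicle wells and 100% = reference inhibitor wells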
GDH-TPI counter-2 – GDH-TPI inhibition counter-screen for FBA inhibitors; shares compounds with FBA Mtb inh; GDH-TPI coupled enzyme counterscreen, fluorescence; inhibition, % at 1 µM; hit rate 81% among 5,600; AID 652141; in the data active = inhibition above about 10%
* marks the source's active call; other numbers are inactive results; nt = no result shown; + = active, no number. Rows were chosen to be rich in hits. Some 4.7% of all compounds tested hit in one or more screens of this group. Rule as the data show it, unless noted: active = inhibition above about 27%; inactive = the rest.

SMILES	GDH-TPI counter-1	RecA intein inh	3CLpro inhibitor	FBA Mtb inh	CCHF vOTU inh	DUSP3 inh	Mtb FBA inh conf	GDH-TPI counter-2
O=S(=O)(Cc1ccccc1)N1CCNCC1	3	2	-1	-1	-17	-3	nt	nt
COc1ccc(Cn2c(/C=C/c3ccccc3)nc3ccccc32)cc1	15	10	2	48*	-29	29	169*	138*
Cn1c(N2CCN(C(c3ccccc3)c3ccccc3)CC2)nc2c1c(=O)[nH]c(=O)n2C	-3	-1	-1	0	-9	-3	nt	nt
COc1ccc2c(c1)CC/C(=C\Nc1ccc3c(c1)OCO3)C2=O	8	nt	-2	-11	7	-2	nt	nt
CC(=O)c1ccc(S(=O)(=O)N(C)CCCC(=O)NCc2ccc3c(c2)OCO3)cc1	9	nt	nt	84*	8	nt	144*	96*
COc1ccc2nc3oc(C(=O)N4CCN(c5ccccc5F)CC4)cc3cc2c1	6	2	-1	7	12	3	nt	nt
O=C(COc1ccc(Br)cc1)N1CCN(C2CCCC2)CC1	6	-1	-5	33*	5	-10	29*	13*
COc1ccc(Cl)cc1NC(=S)NC(=O)c1ccco1	13	nt	nt	-1	10	nt	nt	nt
CC(=O)O[C@H](COc1c2ccoc2cc2oc(=O)ccc12)C(C)(C)O	12	nt	nt	45*	-19	nt	0	-6
COc1ccc(Oc2coc3c(CN(C)C)c(O)ccc3c2=O)cc1	19	-3	4	15	-24	-20	nt	nt
FC(F)(F)c1cc(-c2cccs2)nc(-n2cc(Cl)cn2)n1	20	-1	-2	30*	5	20	41*	35*
Cc1onc(-c2ccccc2)c1C(=O)Nc1nnc(-c2ccncc2)s1	57*	-1	-4	46*	4	-6	67*	55*
CC1(C)Nc2ccccc2C(=O)N1NS(=O)(=O)c1ccccc1	4	-10	1	29*	-90	0	-1	-4
COc1cc(CCC(=O)NCc2ccc(S(N)(=O)=O)cc2)cc(OC)c1OC	3	0	-2	1	4	-12	nt	nt
CCOc1cc(S(=O)(=O)N2CC=C(c3ccc(F)cc3)CC2)c(OCC)cc1-n1cnnn1	-6	0	2	2	-8	14	nt	nt
COc1cccc(Nc2ccc(C(=O)O)cc2N)c1	15	7	5	62*	-223	35	49*	49*
O=C(NN=Cc1ccc(O)cc1O)c1ccccc1NS(=O)(=O)c1cccs1	6	nt	nt	41*	13	nt	-3	-1
COc1ccc(Cl)cc1C(=O)OCC(=O)c1c(N)n(C)c(=O)n(C)c1=O	-12	nt	nt	2	-8	nt	nt	nt
CCc1cc(=O)oc2cc(OC(C)C(=O)NCC(O)c3ccccc3)c(Cl)cc12 (configuration not stated)	5	-1	0	7	1	-3	nt	nt
Nc1ccc(-c2nc3cc(N)ccc3o2)cc1	34*	-4	1	37*	-49	18	81*	51*
O=C(O)c1ccc2c(c1)C(=O)N(CCc1ccccc1)C2=O	-1	1	-4	85*	11	10	174*	132*
CCc1ccc(CN2CCN(C(=O)Cc3ccccc3)CC2)cc1	-6	0	0	-1	-9	18	nt	nt
Cc1nc2scc(C)n2c(=O)c1S(=O)(=O)NC(C)c1ccccc1 (configuration not stated)	27	-2	-6	37*	-3	-7	40*	37*
Cc1ccc(O)c(C=Nc2ccc3[nH]ncc3c2)c1	-4	2	5	42*	2	4	118*	83*
CCN(CC)C(=O)[C@H]1C[C@H](CC(=O)NCCN2CCOCC2)C(=O)N2CCc3c([nH]c4cc(-c5ccco5)ccc34)[C@]12C	6	nt	nt	50*	-45	nt	65*	39*
